Assay results published in the supplement of paper PMC10720658.
Structures can show the parent of a compound that is named as a salt. ± gives the standard deviation of the averaged measurements.

Tested on: AEK1 (Tb927.3.2440)
Experiment: percent reduction in TR-FRET probe signal relative to DMSO control; higher = stronger displacement of ATP-site probe (binding)
Conditions: 1 µM; incubation time 1 h

Compound | percent reduction in TR-FRET probe signal
C=CC(=O)Nc1ccc(CN2C(=O)N(c3cc(OC)cc(OC)c3)Cc3cnc(Nc4ccc(N5CCN(C)CC5)cc4)nc32)cc1 | 4.12 ± 14%
Cn1cc(C2=C(c3ccc(Cl)cc3Cl)C(=O)NC2=O)c2ccccc21 | -6.53 ± 5.3%
CS(=O)(=O)O.Cc1ccc(NC(=O)c2ccc(CN3CCN(C)CC3)cc2)cc1Nc1nccc(-c2cccnc2)n1 [Imatinib Mesylate (STI571)] | 7.01 ± 21%
CN(C[C@@H]1COCCO1)S(=O)(=O)Nc1ccc2ccc3ncc(-c4cnn(C)c4)cc3c(=O)c2c1 | 7.88 ± 10%
CCN1CCN(Cc2ccc(-c3cc4c(N[C@H](C)c5ccccc5)ncnc4[nH]3)cc2)CC1 | 12.6 ± 16%
CC(C)(O)CC(=O)NCCn1ccc2ncnc(Nc3ccc(Oc4cccc(C(F)(F)F)c4)c(Cl)c3)c21 | -2.36 ± 7.6%
C#Cc1cccc(Nc2ncnc3cc(OC)c(OCCCCCCC(=O)NO)cc23)c1 | -2.76 ± 13%
CNC(=O)c1cc(Oc2ccc(NC(=O)Nc3ccc(Cl)c(C(F)(F)F)c3)cc2)ccn1 [Sorafenib] | 17.5 ± 6.7%
C=CC(=O)Nc1cccc(Oc2nc(Nc3ccc(N4CCN(C)CC4)cc3)nc3ccsc23)c1 | -10.3 ± 4.1%
C[C@H]1[C@H](C)CC[C@]2(C(=O)O)CC[C@]3(C)C(=CC[C@@H]4[C@@]5(C)C[C@@H](O)[C@H](O)[C@@](C)(CO)[C@@H]5CC[C@]43C)[C@H]12 [Asiatic Acid] | -8.28 ± 13%
CO[C@H]1C[C@@H]2CC[C@@H](C)[C@@](O)(O2)C(=O)C(=O)N2CCCC[C@H]2C(=O)O[C@H]([C@@H](C)C[C@@H]2CC[C@@H](OCCO)[C@H](OC)C2)CC(=O)[C@H](C)/C=C(\C)[C@@H](O)[C@@H](OC)C(=O)[C@H](C)C[C@H](C)/C=C/C=C/C=C/1C [Everolimus (RAD001)] | -14.9 ± 8.4%
CCc1cncnc1N1CCN(Cc2nc3cc(C(F)(F)F)ccc3[nH]2)CC1 | -7.37 ± 13%
CC(C)n1nc(-c2cc3cc(O)ccc3[nH]2)c2c(N)ncnc21 | 5.23 ± 4.5%
O=C1c2ccccc2-c2n[nH]c3cccc1c23 | -3.83 ± 17%
Cl.O=C1NCCc2[nH]c(-c3ccncc3)cc21 | 11.4 ± 8.5%
Oc1cccc(-c2nc(N3CCOCC3)c3oc4ncccc4c3n2)c1 | -5.8 ± 6.4%
COc1nccc(-c2c(-c3ccc(F)cc3)ncn2[C@H]2CC[C@H](O)CC2)n1 | -2.94 ± 9.9%
Cn1cnc2c(F)c(Nc3ccc(Br)cc3F)c(C(=O)NOCCO)cc21 | -1.44 ± 2.7%
CNC(=O)c1ccc(C)c(-n2c(C)cc(OCc3ccc(F)cc3F)c(Br)c2=O)c1 | -1.42 ± 7.4%

Compound | percent reduction in TR-FRET probe signal
Cc1ccc2nc(NCCN)c3ncc(C)n3c2c1 | -7.43 ± 3.5%
CCOC(=O)c1cnc2ccc(-c3cncc(NS(=O)(=O)c4ccccc4)c3)cn12 | -3.6 ± 8.8%
CCc1cccc(CC)c1NC(=O)N1Cc2[nH]nc(NC(=O)c3ccc(N4CCN(C)CC4)cc3)c2C1 | 29.3 ± 8.1%
Oc1ccc2ccccc2c1SSc1c(O)ccc2ccccc12 | -9.34 ± 9%
O=C1NC(=O)/C(=C\c2ccc(-c3ccc(F)cc3)o2)S1 | -0.187 ± 4.6%
CNC(=O)c1cccc(-c2ccc3c(N4CCOC[C@@H]4C)nc(N4CCOC[C@@H]4C)nc3n2)c1 [Vistusertib (AZD2014)] | 9.57 ± 9.3%
COc1cccc2cc(-c3nc([C@H]4CC[C@H](C(=O)O)CC4)n4ncnc(N)c34)[nH]c12 | -0.417 ± 9.2%
CS(=O)(=O)N1CCN(Cc2cc3nc(-c4cccc5[nH]ncc45)nc(N4CCOCC4)c3s2)CC1 | 4.23 ± 8.1%
Cc1ccc(Nc2nccc(N(C)c3ccc4c(C)n(C)nc4c3)n2)cc1S(N)(=O)=O [Pazopanib HCl] | 3.07 ± 12%
CCC(=O)Nc1cccc(Oc2nc(Nc3ccc(N4CCN(C)CC4)cc3OC)ncc2Cl)c1 | -15.7 ± 6.4%
O=C(NOC[C@H](O)CO)c1ccc(F)c(F)c1Nc1ccc(I)cc1F | -3.89 ± 11%
O=C(NC(NC(=S)Nc1ccc(F)c([N+](=O)[O-])c1)C(Cl)(Cl)Cl)C(c1ccccc1)c1ccccc1 (stereo not drawn) | 3.75 ± 8.9%
Cc1ccc(C(=O)Nc2ccc(CN3CCN(C)CC3)c(C(F)(F)F)c2)cc1C#Cc1cnc2[nH]ncc2c1 | 29.4 ± 11%
Cc1cnc(Nc2ccc(F)cc2Cl)nc1-c1c[nH]c(C(=O)N[C@H](CO)c2cccc(Cl)c2)c1 | 9.02 ± 15%
N#Cc1c(Oc2ccc(F)c(NC(=O)Cc3cccc(C(F)(F)F)c3)c2)ccc2nc(NC(=O)C3CC3)sc12 | 1.05 ± 9.1%
O=C(Nc1nc2cccc(-c3ccc(CN4CCS(=O)(=O)CC4)cc3)n2n1)C1CC1 [Filgotinib (GLPG0634)] | 9.11 ± 14%
CC(C)(C)c1cnc(CSc2cnc(NC(=O)C3CCNCC3)s2)o1 | -4.82 ± 4.6%
CC(C)(C)c1ccc(S(=O)(=O)/C=C/C#N)cc1 | -17 ± 7.6%
Cc1nc(Nc2ncc(C(=O)Nc3c(C)cccc3Cl)s2)cc(N2CCN(CCO)CC2)n1 [Dasatinib] | 10.6 ± 19%
